# In the OligoGym collection:
# What was measured:
# Test in all cases: pooled miR-30 sensor sort-seq; sequence = guide strand
# Conditions in all cases: shRNA
# YWHAG = target: YWHAG
# YY1AP1 = target: YY1AP1
# YY2 = target: YY2
# ZBTB24 = target: ZBTB24
# ZBTB8A = target: ZBTB8A
# ZBTB39 = target: ZBTB39
# ZBTB5 = target: ZBTB5
# ZDHHC6 = target: ZDHHC6
# ZMAT5 = target: ZMAT5
# ZNF169 = target: ZNF169
# ZNF512B = target: ZNF512B
# ZNF592 = target: ZNF592
# ZNF836 = target: ZNF836
# ZSCAN21 = target: ZSCAN21
# ZNFX1 = target: ZNFX1
# ZNRF2 = target: ZNRF2
# Further: reference of the scale not given here.
sequence,measurement,setting,value
TTTAAGTTTTCTTTTCATCTGA,sensor-assay potency score (higher = more potent),YWHAG,0.297
TTCTAAGTCTGTCAGTCTGGGA,sensor-assay potency score (higher = more potent),YWHAG,-0.946
TAGAAGGTACTTGTTGTCCTCA,sensor-assay potency score (higher = more potent),YY1AP1,0.0643
TTCGCTGTAGGCCTTCTCGGAG,sensor-assay potency score (higher = more potent),YWHAG,-0.969
TTCCATCTTGACAACTTCCTCT,sensor-assay potency score (higher = more potent),YY1AP1,0.35
TTTGACCTGCATTTGCTTCTGC,sensor-assay potency score (higher = more potent),YY2,0.61
TTCAAACAGATCTTCCATCAGC,sensor-assay potency score (higher = more potent),YY1AP1,-0.176
TTCTGCTCCCACTTCCTCGTGC,sensor-assay potency score (higher = more potent),YY2,0.239
TGTTCTCTGACAATCCTTCTTG,sensor-assay potency score (higher = more potent),YY1AP1,-0.0122
TTGTGTCTGCAACATAAGCATT,sensor-assay potency score (higher = more potent),YY2,-1.56
TGTCAAGAGCTGAACATGCTGC,sensor-assay potency score (higher = more potent),YY1AP1,-0.313
TTAAGTTTGACGGATCTCCAAA,sensor-assay potency score (higher = more potent),ZBTB24,-1
TTAAGACATATCCTGGTGCTAC,sensor-assay potency score (higher = more potent),YY1AP1,-0.46
TACTGGACGCTTTCCGTCGGAA,sensor-assay potency score (higher = more potent),YY2,-1.27
TAGGGGACCACATAGTCACGGA,sensor-assay potency score (higher = more potent),YY2,-0.62
TGAATCTACAGAACAGTCCAGA,sensor-assay potency score (higher = more potent),YWHAG,0.0332
TTGGTGGTCAGAGCCTTGCTGC,sensor-assay potency score (higher = more potent),ZBTB24,-1.29
TAGCTGGTTGTCTGAGTCGCAA,sensor-assay potency score (higher = more potent),YY2,-1.47
TTGTACTTAAAGACCTTGCCAC,sensor-assay potency score (higher = more potent),ZBTB24,-0.0819
TTAATACTGTCAACTAATCAGA,sensor-assay potency score (higher = more potent),YWHAG,-0.755
TTTAGCTGTCTGTTCTGGCTGA,sensor-assay potency score (higher = more potent),ZBTB24,0.857
TTGAGCTCTCAAGAAAAGCTTT,sensor-assay potency score (higher = more potent),YY2,-0.69
TCAAGTACTCGGAATAATCAGG,sensor-assay potency score (higher = more potent),YY2,-0.787
TTGACTGAGCGAACTTCCTGTT,sensor-assay potency score (higher = more potent),YY2,-0.213
TTTAACCTTCTCTACCTCCTTC,sensor-assay potency score (higher = more potent),YY1AP1,0.0131
ATGAACTTCCTTACACTGGGGT,sensor-assay potency score (higher = more potent),YY1AP1,0.289
TCCTTCTCTATCTTCTCCCGGT,sensor-assay potency score (higher = more potent),YWHAG,-0.85
TTTAGTAAATTCTGCCAGCTGT,sensor-assay potency score (higher = more potent),YY2,-0.34
TAAAGTTAGCTTGAGGCTCAGC,sensor-assay potency score (higher = more potent),YY1AP1,-0.69
TAAACCATAAGGATGAATGAGA,sensor-assay potency score (higher = more potent),YWHAG,-0.514
TTGGAAGTCTGTGTAAGCCTTT,sensor-assay potency score (higher = more potent),ZBTB24,-0.108
TTTGCTTCCTTTTCGTGTCGGA,sensor-assay potency score (higher = more potent),YY1AP1,0.308
AATACCAGCACAGCTAGCCTGA,sensor-assay potency score (higher = more potent),YWHAG,-0.754
TTACACTGTTCCATGTCTGTAG,sensor-assay potency score (higher = more potent),YWHAG,0.201
TCGTCTTCAATGCTATCCGGGA,sensor-assay potency score (higher = more potent),YY2,-0.643
TGTCTGAGTCGCAATAGCCCAC,sensor-assay potency score (higher = more potent),YY2,-0.97
TTTTTCTAGGCCTTGATCTGAG,sensor-assay potency score (higher = more potent),YY1AP1,-0.00665
TTCAGGTAGAACACTTTGCTCT,sensor-assay potency score (higher = more potent),YWHAG,-0.452
TGTAGCTGAAGAATATTCCTGA,sensor-assay potency score (higher = more potent),ZBTB24,0.823
TTAGGGATAACAACCACTGGGG,sensor-assay potency score (higher = more potent),ZBTB24,-0.555
TTAAGTTTTCTTTTCATCTGAA,sensor-assay potency score (higher = more potent),YWHAG,0.563
TTCCTCTGTAGCATCTTCAGGT,sensor-assay potency score (higher = more potent),YY1AP1,0.0483
TACACTTATGACATCAGTCATC,sensor-assay potency score (higher = more potent),ZBTB8A,-0.715
AAGTCCACCACATAGGTCCTGG,sensor-assay potency score (higher = more potent),ZBTB39,-0.52
TTGCTTGTGAAACAGCCCGGGG,sensor-assay potency score (higher = more potent),ZBTB39,-1.25
TGCACTTTGACAGAACATCTGC,sensor-assay potency score (higher = more potent),ZBTB5,-0.0496
TAAAGTAGCCGCTACTAGCGAA,sensor-assay potency score (higher = more potent),ZBTB8A,-0.929
TTAACCACAAAGTTTTGTCTAT,sensor-assay potency score (higher = more potent),ZBTB24,-0.0895
TTGACTTATAATGAGTAACTTC,sensor-assay potency score (higher = more potent),ZBTB8A,-0.468
TACAATGACACAATCACAGAGC,sensor-assay potency score (higher = more potent),ZBTB5,0.0287
TAAATCTTTTTCCACAAGCTTG,sensor-assay potency score (higher = more potent),ZBTB8A,-1.26
TTCAGCATCAATCTGTGCTTGT,sensor-assay potency score (higher = more potent),ZBTB8A,0.622
TAGAACTTTCTTGCACACCTGG,sensor-assay potency score (higher = more potent),ZBTB39,-0.103
TAGCGAATAATACATTTCGATG,sensor-assay potency score (higher = more potent),ZBTB8A,-1.75
TTTGGTTAATCTGTCGTCGAAA,sensor-assay potency score (higher = more potent),ZBTB5,-0.689
ATCAAAACTAGTCTCAACCTGA,sensor-assay potency score (higher = more potent),ZBTB5,0.322
TAAAAGTCTTACATACACTTAT,sensor-assay potency score (higher = more potent),ZBTB8A,-0.256
TTTTGCATCACTATACAGGGAT,sensor-assay potency score (higher = more potent),ZBTB5,0.397
TACTTGATTACTTCTATGCTAT,sensor-assay potency score (higher = more potent),ZBTB5,0.0849
TAAAGAAACATCAAAATCGAGT,sensor-assay potency score (higher = more potent),ZBTB39,-0.558
TTGATAGAACTTTATGATCTGT,sensor-assay potency score (higher = more potent),ZBTB5,0.242
TTAAGAACTGAGCAGTAGCCAG,sensor-assay potency score (higher = more potent),ZBTB24,-1.12
TAAGCAGACACCAACATCCCTG,sensor-assay potency score (higher = more potent),ZBTB39,-0.047
TTAGACATCTACTATTTGGGGA,sensor-assay potency score (higher = more potent),ZBTB39,0.801
TTAAACACAACACAGAACAGAA,sensor-assay potency score (higher = more potent),ZBTB39,-0.952
TTTCTTTCTCACTAATGTCTAA,sensor-assay potency score (higher = more potent),ZBTB8A,-0.493
TCACAAAATACATCTTGCCTGC,sensor-assay potency score (higher = more potent),ZBTB8A,-0.43
TTGTTGAGTATTCTTCTGGGAG,sensor-assay potency score (higher = more potent),ZBTB8A,-0.386
TTTTTAATGGACTCTTTCCTTG,sensor-assay potency score (higher = more potent),ZBTB8A,-0.893
TAGGTTATTTGTGACTTCCAAA,sensor-assay potency score (higher = more potent),ZBTB5,-1.29
TAGTGTTTCAAGCAAAACCATT,sensor-assay potency score (higher = more potent),ZBTB39,-1.46
TTACAAACTACTTTCTGACTGC,sensor-assay potency score (higher = more potent),ZBTB5,0.686
TTGAGAAGTATTCACTACTGGC,sensor-assay potency score (higher = more potent),ZBTB24,0.328
TAATCTGTCGTCGAAAACGGTA,sensor-assay potency score (higher = more potent),ZBTB5,-0.933
TTGCTGTATCGACTCTGGCTTG,sensor-assay potency score (higher = more potent),ZBTB24,-0.983
TTCAACACTAGCAAAAACCTGT,sensor-assay potency score (higher = more potent),ZBTB39,-0.0406
TTAAATTCTGCAGTTGCTCTGG,sensor-assay potency score (higher = more potent),ZBTB24,0.17
TTAATCTCACAAGACACTGGTC,sensor-assay potency score (higher = more potent),ZBTB5,-0.0713
TTAAGTAATGTTTACATGCCTT,sensor-assay potency score (higher = more potent),ZBTB5,-0.579
TTAAGTACACAGACCACCCAGC,sensor-assay potency score (higher = more potent),ZBTB39,-0.108
TTAGTTTCACACATGTCGCAGG,sensor-assay potency score (higher = more potent),ZBTB39,-0.128
TATTATGCTAGAGACAATCTGG,sensor-assay potency score (higher = more potent),ZBTB39,0.145
TTCTACAATCTCCACATAGGAT,sensor-assay potency score (higher = more potent),ZBTB8A,-0.772
TATTCTTGAAACACCTTCTATA,sensor-assay potency score (higher = more potent),ZDHHC6,-0.715
TTATTCTTGAAACACCTTCTAT,sensor-assay potency score (higher = more potent),ZDHHC6,-0.81
TGCATCTCGGAACATGTCGTAC,sensor-assay potency score (higher = more potent),ZMAT5,-1.55
TAGAGCATCTTGGAGCTTCTAG,sensor-assay potency score (higher = more potent),ZNF169,-0.619
TTTGGACTTGAACTGCTTCCGG,sensor-assay potency score (higher = more potent),ZNF512B,0.34
TTCTGCACGAACAAGAGTGGGC,sensor-assay potency score (higher = more potent),ZNF592,-0.174
TTTAGAACTCTCTTTAGTGGGC,sensor-assay potency score (higher = more potent),ZNF592,0.465
TTTGTTTTCTACATCCTCTTGA,sensor-assay potency score (higher = more potent),ZNF836,0.866
TAGGAACTGATTCTCTACCTTT,sensor-assay potency score (higher = more potent),ZSCAN21,0.143
TAAGACTTGAAGACACTCTAAA,sensor-assay potency score (higher = more potent),ZNF836,-0.52
TACAACTGTAGCCAGAGCCTAT,sensor-assay potency score (higher = more potent),ZNFX1,-0.979
TTGACTGAAGACCTTGTCGCAT,sensor-assay potency score (higher = more potent),ZNF836,-0.213
ATATATAACGTCTCTCTCCTGG,sensor-assay potency score (higher = more potent),ZSCAN21,0.19
TTCAGTTTGAAATTTCTGCAGT,sensor-assay potency score (higher = more potent),ZNF836,0.363
TTGTCCACAACATGGACCCTGA,sensor-assay potency score (higher = more potent),ZNFX1,-0.839
TTTTGTCTGAAGATCTTGCCAC,sensor-assay potency score (higher = more potent),ZNF836,0.166
TGATACAAACTCTATCACCGGA,sensor-assay potency score (higher = more potent),ZSCAN21,0.695
ATAGACAAGGCAGTCGTGCTAT,sensor-assay potency score (higher = more potent),ZNRF2,0.0716
TTTGTCCACAACATGGACCCTG,sensor-assay potency score (higher = more potent),ZNFX1,-0.317
TAGACCTCTACTGCTATGCTAT,sensor-assay potency score (higher = more potent),ZNFX1,-0.477
TCGTGCTATAGTATCTCCCTGC,sensor-assay potency score (higher = more potent),ZNRF2,0.0677
TTTATCAGTATTACCTATGTAG,sensor-assay potency score (higher = more potent),ZNRF2,0.361
TAGACTGGATACACGTCTGTTT,sensor-assay potency score (higher = more potent),ZSCAN21,-0.362
TTGTTAAACACATTACAAGATG,sensor-assay potency score (higher = more potent),ZNRF2,-1.34
TTTGTTTCCACTATGAACTGTC,sensor-assay potency score (higher = more potent),ZNF836,1.2
TTGTTTTAAGACTCTCTGCAGT,sensor-assay potency score (higher = more potent),ZNF836,-0.237
TTTCTCTGTAGTATGTACCATC,sensor-assay potency score (higher = more potent),ZNF836,-0.51
TTACTTCAAACCATTCATCTAT,sensor-assay potency score (higher = more potent),ZNRF2,0.146
TAAACACATTACAAGATGCAAA,sensor-assay potency score (higher = more potent),ZNRF2,-1.15
TTATGATATATGCATAGACAAG,sensor-assay potency score (higher = more potent),ZNRF2,-1.91
TACTCAATCTGCAATCTCGGAC,sensor-assay potency score (higher = more potent),ZSCAN21,-0.338
TTCAATCTCTTCTAGCCGCTGT,sensor-assay potency score (higher = more potent),ZNFX1,0.737
TTGAACGCTGAGTATAGGCTTT,sensor-assay potency score (higher = more potent),ZNF836,0.0637
TAACTTTGACTAAAGGACTTGC,sensor-assay potency score (higher = more potent),ZNF836,0.219
TAGGAGAACATCTAAAGGCTTT,sensor-assay potency score (higher = more potent),ZNF836,0.15
TAAAACAACGACAACAACAGGA,sensor-assay potency score (higher = more potent),ZSCAN21,0.555
TTCTCTGCTATCTTGTAGCGGG,sensor-assay potency score (higher = more potent),ZNFX1,-0.426
